We go through nine molecules from PubChem BioAssay (NCI).

Compounds without any hit were thinned out: in the full panel of roughly 79,000, 15% have a hit. A number with no mark means an inactive call. Calls of active or inactive are those of the source. Cut-off read from the data, not from the text of the source: active = growth inhibition above about 70%; inactive = the rest.

Test [1] in a line: NCI Yeast Anticancer Drug Screen. Data for the rad50 strain (AID 155).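 Note: 0% = growth of vehicle-only cultures of the same strain.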 The following applies: S. cerevisiae rad50 strain growth inhibition, stronger effect = higher value. The procedure, abridged: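 Relative growth inhibition (compound vs vehicle) was measured in yeast with a defined repair-gene alteration.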
A short description of test [2]: NCI Yeast Anticancer Drug Screen. Data for the mec2-1 strain (AID 157). The following applies: S. cerevisiae mec2-1 strain, stronger effect = higher value. Summed up: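 Strain: mec2-1 (DNA repair/cell cycle alteration). Compound exposure, then growth measured; inhibition expressed relative to vehicle.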
Test [3] is described as follows: NCI Yeast Anticancer Drug Screen. Data for the sgs1 mgt1 strain (AID 161).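 Note: 0% = growth of cultures given vehicle only.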 To be noted: S. cerevisiae sgs1 mgt1 strain, stronger effect = higher value. Summed up:
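Test agents were incubated with a DNA-repair-mutant yeast strain. Growth was then read and compared against vehicle-treated controls.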

Test [4] can be described thus: NCI Yeast Anticancer Drug Screen. Data for the cln2 rad14 strain (AID 165).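 Note: 0% = growth equal to vehicle treated cultures.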 To be noted: S. cerevisiae cln2 rad14 strain, stronger effect = higher value. Summed up:
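Compounds are applied to the cln2 rad14 yeast strain, and growth is then compared with that of vehicle-treated cultures to give inhibition.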

A short description of test [5]: NCI Yeast Anticancer Drug Screen. Data for the bub3 strain (AID 167). The following applies: S. cerevisiae bub3 mutant strain, stronger effect = higher value. Summed up: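 Screening used yeast with an engineered genetic alteration affecting cell cycle control. Compound-exposed cultures were compared with vehicle cultures, and reduced growth was taken as inhibition.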
A short description of test [6]: NCI Yeast Anticancer Drug Screen. Data for the mlh1 rad18 strain (AID 175). The following applies: S. cerevisiae mlh1 rad18 strain growth inhibition, stronger effect = higher value. Summed up:
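Read-out is yeast growth inhibition, calculated against vehicle-only controls. The compound was applied to a strain engineered with DNA damage repair alterations.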

Setting [7] is: at 5.0 µM (retest, dose inferred, filed as 0.5).
Setting [8] is: at 50.0 µM (retest, dose inferred, filed as 5.0).

As to `Cc1ccc(Nc2nc3nc[nH]c3c(=O)[nH]2)cc1CO`, the growth inhibition was 2% in test [1] (setting [7]); 13% in test [1] (setting [8]); -4.35% in test [1] (at 50.0 µM); 10% in test [2] (setting [7]); 2% in test [2] (setting [8]); -12.4% in test [2] (at 50.0 µM). Further, the growth inhibition was -12% in test [3] (setting [7]); 14% in test [3] (setting [8]); -0.6% in test [3] (at 50.0 µM); -2% in test [4] (setting [7]); -4% in test [4] (setting [8]); 0% in test [4] (at 50.0 µM). The growth inhibition in test [5] (setting [7]) is 2%; in test [5] (setting [8]), -4%; in test [5] (at 50.0 µM), -8.75%; in test [6] (setting [7]), 15%; in test [6] (setting [8]), 7%; in test [6] (at 50.0 µM), 4.8%.

For `O=C1/C(=C\c2ccc(Cl)cc2Cl)Sc2scc(-c3cccc([N+](=O)[O-])c3)[n+]21`, the growth inhibition in test [1] (setting [7]) is 17%; in test [1] (setting [8]), 98% (active); in test [1] (at 50.0 µM), 85.6% (active); in test [2] (setting [7]), 36%; in test [2] (setting [8]) it was 99% (active); in test [2] (at 50.0 µM) it was 86.1% (active). The growth inhibition in test [3] (setting [7]) was 69%; in test [3] (setting [8]), 98% (active); in test [3] (at 50.0 µM), 89.9% (active); in test [4] (setting [7]), 28%; in test [4] (setting [8]), 97% (active); in test [4] (at 50.0 µM) it was 88.5% (active). Moreover, the growth inhibition in test [5] (setting [7]) is 96% (active); in test [5] (setting [8]), 97% (active); in test [5] (at 50.0 µM), 85.5% (active); in test [6] (setting [7]) it was 23%; in test [6] (setting [8]) it was 99% (active); in test [6] (at 50.0 µM), 90.9% (active).

Turning to `CCOC(=O)C(Cc1cc(I)c(Oc2ccc(OC)cc2)c(I)c1)NC(C)=O` (configuration not stated), the growth inhibition is 36% in test [1] (setting [7]); 92% (active) in test [1] (setting [8]); 86.8% (active) in test [1] (at 50.0 µM); 28% in test [2] (setting [7]); 96% (active) in test [2] (setting [8]); 83.2% (active) in test [2] (at 50.0 µM). Further, the growth inhibition was 41% in test [3] (setting [7]); 97% (active) in test [3] (setting [8]); 69% in test [3] (at 50.0 µM); 23% in test [4] (setting [7]); 95% (active) in test [4] (setting [8]); 89.3% (active) in test [4] (at 50.0 µM). Further, the growth inhibition in test [5] (setting [7]) was 39%; in test [5] (setting [8]) it was 96% (active); in test [5] (at 50.0 µM), 87.9% (active); in test [6] (setting [7]) it was 38%; in test [6] (setting [8]), 95% (active); in test [6] (at 50.0 µM), 87.8% (active).

As to `CC(/C=C/c1cccc(C)c1)=N\NC(N)=S`, the growth inhibition is 14% in test [1] (setting [7]); 41% in test [1] (setting [8]); 30.4% in test [1] (at 50.0 µM); 12% in test [2] (setting [7]); 38% in test [2] (setting [8]); 53.4% in test [2] (at 50.0 µM). For the same molecule, the growth inhibition in test [3] (setting [7]) is 16%; in test [3] (setting [8]), 34%; in test [3] (at 50.0 µM), 86.2% (active); in test [4] (setting [7]) it was 1%; in test [4] (setting [8]) it was 11%; in test [4] (at 50.0 µM), 38.6%. Besides, the growth inhibition was 20% in test [5] (setting [7]); 26% in test [5] (setting [8]); 81.1% (active) in test [5] (at 50.0 µM); 23% in test [6] (setting [7]); 38% in test [6] (setting [8]); 80.5% (active) in test [6] (at 50.0 µM).

With `CCCCCCCC/C=C\CCCCCCCC(=O)NCCN(C)C`, the growth inhibition in test [1] (setting [7]) is -1%; in test [1] (setting [8]), 99% (active); in test [1] (at 50.0 µM) it was 99.3% (active); in test [2] (setting [7]), 5%; in test [2] (setting [8]), 100% (active); in test [2] (at 50.0 µM), 99.4% (active). Moreover, the growth inhibition in test [3] (setting [7]) is 33%; in test [3] (setting [8]), 99% (active); in test [3] (at 50.0 µM), 99.5% (active); in test [4] (setting [7]), 2%; in test [4] (setting [8]), 99% (active); in test [4] (at 50.0 µM), 68.2%. Moreover, the growth inhibition is 2% in test [5] (setting [7]); 99% (active) in test [5] (setting [8]); 97.2% (active) in test [5] (at 50.0 µM); 22% in test [6] (setting [7]); 99% (active) in test [6] (setting [8]); 99.5% (active) in test [6] (at 50.0 µM).

Regarding `CCCCN(CCCC)CC(O)c1cc(-c2ccc(Cl)cc2)nc2c(-c3ccccc3)cccc12` (configuration not stated), the growth inhibition is -1% in test [1] (setting [7]); 30% in test [1] (setting [8]); 52.8% in test [1] (at 50.0 µM); -5% in test [2] (setting [7]); 13% in test [2] (setting [8]); 36.3% in test [2] (at 50.0 µM). For the same molecule, the growth inhibition in test [3] (setting [7]) is 0%; in test [3] (setting [8]) it was 54%; in test [3] (at 50.0 µM), 80.8% (active); in test [4] (setting [7]), -7%; in test [4] (setting [8]), 22%; in test [4] (at 50.0 µM), 13.8%. Also, the growth inhibition was -4% in test [5] (setting [7]); 24% in test [5] (setting [8]); 8.15% in test [5] (at 50.0 µM); 0% in test [6] (setting [7]); 39% in test [6] (setting [8]); 66.7% in test [6] (at 50.0 µM).

For `N/C(=N\OC1(c2ccccc2)OC(=O)C(=O)/C1=C(/O)c1ccccc1)c1ccccc1` (configuration not stated), the growth inhibition in test [1] (setting [7]) is 10%; in test [1] (setting [8]), 97% (active); in test [1] (at 50.0 µM), 98% (active); in test [2] (setting [7]) it was 8%; in test [2] (setting [8]), 89% (active); in test [2] (at 50.0 µM), 98.5% (active). Also, the growth inhibition was 13% in test [3] (setting [7]); 87% (active) in test [3] (setting [8]); 96.6% (active) in test [3] (at 50.0 µM); 0% in test [4] (setting [7]); 75% (active) in test [4] (setting [8]); 78% (active) in test [4] (at 50.0 µM). Also, the growth inhibition in test [5] (setting [7]) is 7%; in test [5] (setting [8]), 94% (active); in test [5] (at 50.0 µM), 98.2% (active); in test [6] (setting [7]) it was 4%; in test [6] (setting [8]), 92% (active); in test [6] (at 50.0 µM), 98.3% (active).

Turning to `O=C(OC1=C(Br)C(=O)c2ccccc2C1=O)c1ccccc1`, the growth inhibition in test [1] (setting [7]) is 13%; in test [1] (setting [8]), 99% (active); in test [1] (at 50.0 µM) it was 74.5% (active); in test [2] (setting [7]) it was 31%; in test [2] (setting [8]), 99% (active); in test [2] (at 50.0 µM) it was 60.2%. Moreover, the growth inhibition was 32% in test [3] (setting [7]); 98% (active) in test [3] (setting [8]); 66.3% in test [3] (at 50.0 µM); 4% in test [4] (setting [7]); 58% in test [4] (setting [8]); -17% in test [4] (at 50.0 µM). In addition, the growth inhibition in test [5] (setting [7]) is 12%; in test [5] (setting [8]) it was 89% (active); in test [5] (at 50.0 µM) it was 12.1%; in test [6] (setting [7]), 38%; in test [6] (setting [8]), 98% (active); in test [6] (at 50.0 µM) it was 51.2%.

Take `CCOC(=O)C(NNc1ccccc1)C(c1ccccc1)[P+](c1ccccc1)(c1ccccc1)c1ccccc1` (configuration not stated): the growth inhibition in test [1] (setting [7]) was 78% (active); in test [1] (setting [8]), 99% (active); in test [1] (at 50.0 µM), 99.5% (active); in test [2] (setting [7]), 94% (active); in test [2] (setting [8]) it was 99% (active); in test [2] (at 50.0 µM), 99.7% (active). Besides, the growth inhibition in test [3] (setting [7]) is 85% (active); in test [3] (setting [8]) it was 99% (active); in test [3] (at 50.0 µM), 99.7% (active); in test [4] (setting [7]), 59%; in test [4] (setting [8]), 99% (active); in test [4] (at 50.0 µM), 99.5% (active). Also, the growth inhibition in test [5] (setting [7]) was 91% (active); in test [5] (setting [8]), 99% (active); in test [5] (at 50.0 µM) it was 99.4% (active); in test [6] (setting [7]), 95% (active); in test [6] (setting [8]), 99% (active); in test [6] (at 50.0 µM) it was 99.7% (active).
